Data published in PubChem BioAssay (NCATS).
Results filed as inconclusive are left out. Unmarked numbers belong to inactive results. The source made the active and inactive calls. Calls come from the whole dose curve; as a rule, active = well fitted curve in the direction sought with a large enough effect; inconclusive = small, poorly fitted or top-dose-only effect, or another doubt; inactive = no such curve, though single readings can be large; an effect the other way counts as inactive or inconclusive.

Assays:
[1] = Viability qHTS for spleen associated tyrosine kinase inhibitor (SYKi) naive MV4-11 cells (AID 1963823); settings: MV4-11 AML viability, CellTiter-Glo luminescence, 72 h; series mostly up to 45 µM; note: nearly all actives have a fitted effect of over 40% in size
In short: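 CellTiter-Glo luminescence, 10 min room-temperature incubation, gave viability. Cells: naive MV4-11 (500/well), treated 72 hr at 37 C, 5% CO2.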

[2] = Cellular viability qHTS for adrenocortical cancer (ACC) cell line SW-13 (AID 1963989); settings: SW-13 ACC cells viability, CellTiter-Glo, 48 h; activity (max response): active compounds read low; note: nearly all actives have a fitted effect of over 65% in size;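 for activity (max response): cells grown in serum-free medium with ITS supplement; % is set by controls: 0 for no effect and ±100 for the full control effect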
In short: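 SW-13 cells in ITS-supplemented serum-free DMEM were plated overnight, then exposed for 48 h at 37C to compound titrations (up to 46 uM final). Viability was read by CellTiter-Glo luminescence; four-parameter logistic fits gave IC50 and efficacy.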

[3] = Cellular viability qHTS for adrenocortical cancer (ACC) cell line NCI-H295R (AID 1963990); settings: CellTiter-Glo ATP luminescence, 48 h; series mostly up to 46.1 µM; note: nearly all actives have a fitted effect of over 60% in size
In short: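 Luminescent ATP read-out (CellTiter-Glo, 20 min RT) after 48 h drug exposure of NCI-H295R cells; a titration up to 46 uM final. Data normalized to doxorubicin (100% inhibition) and DMSO (0%); 4-parameter fit gives IC50, max response.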

[4] = Viability qHTS for spleen associated tyrosine kinase inhibitor (SYKi) drug resistant MV4-11 cells (AID 1963824); settings: SYKi-resistant MV4-11 viability, CellTiter-Glo, 72 h; series mostly up to 45 µM; note: nearly all actives have a fitted effect of over 35% in size
In short: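 SYK inhibitor-resistant MV4-11 AML cells, 500 per well, added to predispensed compounds and incubated 72 hr at 37 C, 5% CO2. Viability measured by CellTiter-Glo luminescence after 10 min at room temperature.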
Potency is the fitted concentration of half-maximal effect.

**Q.** Which Potency [1] does the source give for `C[C@]12CC[C@H]3[C@@H](CCC4=CC(=O)CC[C@@H]43)[C@@H]1CC[C@@H]2O` here?
**A.** inactive

**Q.** And the activity (max response) [2]?
**A.** 5.27%

**Q.** What about the Potency [3] of the same compound?
**A.** inactive

**Q.** Which Potency [1] does the source give for `CN1CCC(N(Cc2ccccc2)c2ccccc2)CC1` here?
**A.** inactive

**Q.** What about the Potency [3] of the same compound?
**A.** inactive

**Q.** With `Cc1[nH]ncc1-c1cc2nc([C@@H]3CC4CCN3CC4)[nH]c(=O)c2s1` as the compound, how does the Potency [1] read?
**A.** 3.32 µM (active)

**Q.** What about the Potency [2] of the same compound?
**A.** 28.2 µM (active)

**Q.** What about the Potency [3] of the same compound?
**A.** 28.2 µM (active)

**Q.** With `C[C@]12CC[C@H](O[C@@H]3O[C@H](CO)[C@@H](O)[C@H](O)[C@H]3O)CC1CC[C@@H]1C2CC[C@]2(C)[C@@H](C3=CC(=O)OC3)CC[C@]12O` (stereo partly drawn) as the compound, how does the Potency [4] read?
**A.** 1.78 µM (active)

**Q.** With `CCC(C)C1NC(=O)C2CCCN2C(=O)C(CC(C)C)OC(=O)CCNC(=O)C(C)N(C)C(=O)C(C(C)C)N(C)C1=O` (stereo not drawn) as the compound, how does the Potency [4] read?
**A.** 5.44 µM (active)

**Q.** With `CC(C)(C)C(O)C(Oc1ccc(Cl)cc1)n1cncn1` (stereo not drawn) as the compound, how does the Potency [4] read?
**A.** 21.7 µM (active)

**Q.** Which results are given for `CCN(CC)C(=O)[C@@H]1C=C2c3cccc4[nH]cc(c34)C[C@H]2N(C)C1`?
**A.** Potency [1]: 28.4 µM (active); Potency [3]: inactive

**Q.** Which results are given for `NCCc1ccc(O)cc1`?
**A.** Potency [1]: inactive; activity (max response) [2]: 4.68%; Potency [3]: inactive

**Q.** For `CCCOC(=O)c1cncn1C(C)c1ccccc1` (stereo not drawn), which Potency [4] is on record?
**A.** inactive

**Q.** For `CCCCCn1cc(C(=O)Cc2ccccc2OC)c2ccccc21`, which Potency [4] is on record?
**A.** 20.6 µM (active)

**Q.** Which Potency [4] does the source give for `CC(=O)OC[C@]12C[C@H](O)C(C)=C[C@H]1O[C@@H]1[C@H](O)[C@@H](O)[C@@]2(C)[C@]12CO2` here?
**A.** 0.805 µM (active)

**Q.** For `CN1C[C@H](CNC(=O)OCc2ccccc2)C[C@@H]2c3cccc4c3c(cn4C)C[C@H]21`, which Potency [4] is on record?
**A.** 8.41 µM (active)

**Q.** For `CN1C(=O)[C@@H](NC(=O)[C@H](CCC(F)(F)F)[C@H](CCC(F)(F)F)C(N)=O)N=C(c2ccccc2)c2ccccc21`, which Potency [1] is on record?
**A.** inactive

**Q.** And the activity (max response) [2]?
**A.** -2.32%

**Q.** And the Potency [3]?
**A.** inactive
